From PubChem
BAZ2B block: BAZ2B (human) inhibition; AlphaScreen BAZ2B-H3K14Ac peptide displacement; Potency, µM (doses to about 114 µM), for the others: at the top dose activity change, negative = inhibition, usual class: inhibitors; actives 4.4% (n = 360,000); further: potency means the concentration at half of the fitted maximal effect; on the % scale 0 is the no-effect control and ±100 the full control effect; nearly all actives have a fitted effect of over 60% in size
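BAZ2B (50 nM) with biotin-H3(5-23)K14Ac peptide (50 nM) in PBS pH 7.4, 0.01% Tween-20, preformed 30 min, then compound 30 min at room temperature; top concentration 110uM. AlphaScreen streptavidin donor/nickel chelate acceptor beads (10 ug/mL final), 20 min dark, signal read.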
TDP1 inh: blocks human tyrosyl-DNA phosphodiesterase 1 | Q9NUW8 | recombinant TDP1, AlphaScreen DNA substrate cleavage | Potency, µM (highest dose often 130 µM), for the others: top-dose activity change, negative = inhibition, hits mostly inhibitors | actives 0.28% (n = 350,000) | AID 485290; further: potency means the concentration at half of the fitted maximal effect; on the % scale 0 is the no-effect control and ±100 the full control effect; nearly all actives have a fitted effect of over 40% in size
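AlphaScreen read-out: signal falls as enzyme removes the 3' tyrosine-FITC from a 5'-biotinylated DNA oligo (15 nM, 5 min, RT). Enzyme was E. coli-made recombinant Tdp1 at 1 nM, exposed to compound for 15 min beforehand; beads 10 ug/ml, 10 min.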
HP1b binding inh: inhibitors of HP1-beta chromodomain binding to methylated histone tails; AlphaScreen HP1-beta / biotin-H3K9me3 peptide binding; AID 540317; Potency, µM (series often up to 114 µM), for inactives: at the highest dose activity change, negative = inhibition, hits mostly inhibitors; P83916; actives 0.56% (n = 390,000); further: potency means the concentration at half of the fitted maximal effect; nearly all actives have a fitted effect of over 70% in size
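Compound inhibition of the preformed complex between 50 nM HP1-beta and 50 nM biotinylated H3K9me3 peptide was read by AlphaScreen. Buffer was PBS pH 7.4 with 0.01% Tween-20. Incubations ran 30 min at room temperature, with 10 ug/mL donor/acceptor beads.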
JMJD2A Tudor inh: JMJD2A Tudor domain (human) inhibition; Potency, µM (titrated, usually from 114 µM), for the others: at the highest dose activity change, negative = inhibition, most hits filed as inhibitors; actives 4.4% (n = 390,000); O75164; AlphaScreen JMJD2A-Tudor / H3K4me3 peptide binding; further: potency means the concentration at half of the fitted maximal effect; on the % scale 0 is the no-effect control and ±100 the full control effect; nearly all actives have a fitted effect of over 50% in size
Six1-Eya2 inh: Six1/Eya2 interaction inhibition; Q15475+O00167; AlphaScreen GST-Six1/His-Eya2 binding, biochemical; stronger effect = lower value; activity change, % (test concentration not listed); actives 0.56% (n = 360,000); in the data active means activity change below about -65%; inconclusive means mostly about -30% to -63%; further: on the % scale 0 is the no-effect control and ±100 the full control effect
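AlphaScreen luminescence read after one hour at 37 °C in darkness. Pin-transferred compounds met GST-Six1 and His-Eya2 protein (5X stock 250 nM/500 nM) plus glutathione donor and Ni-chelate acceptor beads (5X, 50 ug/mL).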
CtBP-E1A blk: blocks the CtBP interaction with E1A; AlphaScreen GST-E1A/His-CtBP binding, 1536-well; stronger effect = lower value; activity change, % (no concentration beside the values); actives 0.49% (n = 340,000); AID 651724; in the data active means activity change below about -65%; inconclusive means mostly about -30% to -63%; further: on the % scale 0 is the no-effect control and ±100 the full control effect
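Homogeneous bead-based format: GST-tagged E1A captured on glutathione donor beads, His-tagged CtBP on nickel acceptor beads; compounds precede bead addition by 2 h at 37 °C.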
Active calls of the source: *; u = inconclusive; x = no result given; [ ] = another dose, or the depositor's remark. Shown are actives, neighbours in structure and some others; about 5.3% of the full set was active somewhere. Unless noted, the call rests on the fitted dose curve; in most records, active means well fitted inhibition curve with a large enough effect; inconclusive means small, poorly fitted or top-dose-only effect; inactive means no such curve, though single readings can be large or run the other way.

SMILES	BAZ2B block	TDP1 inh	HP1b binding inh	JMJD2A Tudor inh	Six1-Eya2 inh	CtBP-E1A blk
CCOc1ccc(CC(=O)Nc2cccc(-c3nc4cccnc4s3)c2C)cc1	0%	3%	48%	-19%	x	x
COc1ccc(CNC(=O)c2sc3nc4n(c(=O)c3c2C)CCCCC4)cc1	16µM*	9%	3%	89µM*	x	x
COc1cccc(NC(=O)CSc2nc3cc(OC)c(OC)cc3c3nc(-c4ccccc4)nn23)c1	x	2%	27%	-12%	x	x
CCC(C)n1c(-c2cccc(S(=O)(=O)N(CC)CC)c2)n[nH]c1=S (stereo not drawn)	2%	3%	15%	10µM*	0	-12
CCN(CC)CCC=C(c1cccs1)c1cccs1	x	x	u	0.89µM*	20	3
COc1ccc(NC(C)=O)c([N+](=O)[O-])c1[N+](=O)[O-]	x	x	8%	-17%	7	1
COc1ccc(C2/C=C\CN(C(=O)c3ccc(C)cc3)C(C)C(=O)N2Cc2ccc(F)cc2)cc1 (stereo not drawn)	x	6%	1%	-28%	x	x
S=c1[nH]nc(-c2cc(-c3ccccc3)n[nH]2)n1/N=C/c1ccccc1	-14%	x	32%	56µM*	-13	-14
CO/N=C\CC(=O)Nc1ccc(Cl)cc1Cl	7%	5%	3%	14µM*	-1	0
CC1CCCC(NC(=O)CSc2ccc(F)cc2)C1C (stereo not drawn)	-33%	5%	74%	-7%	-1	x
Cn1c2ccccc2c2ccc3c(c21)C(=O)C=CC3=O	x	x	11µM*	16µM*	u	u
CCC1CCCCN1CCCNC(=O)c1ccc2c(c1)c(C)c(C)n2CC (stereo not drawn)	u	6%	-14%	u	-23	-19
Oc1ccc2ccccc2c1N=Nc1ccc(F)cc1	2.2µM*	9%	5.6µM*	2.2µM*	u	-24
C=CCc1ccc(OCC(O)CN2CCN(c3ccccc3)CC2)c(OC)c1 (stereo not drawn)	u	x	30%	u	-19	x
O=C(/C=C/c1ccco1)Nc1nc(-c2ccccn2)cs1	28µM*	8%	45µM*	50µM*	-74*	x
COc1ccccc1CCNC(=O)CSc1ccc(-c2ccco2)nn1	50µM*	x	47%	-17%	3	-5
O=C(Nc1csc([N+](=O)[O-])c1)Nc1ccccc1Cl	-35%	x	9%	2%	-13	-7
COc1ccc(N2CCN(C(=O)c3ccc4nc(N5CCCCC5)sc4c3)CC2)cc1	40µM*	8%	30%	-25%	-7	-2
CCOc1ccc(NC(=O)C2CCCN(c3ccc(Sc4ccc(C)cc4)nn3)C2)cc1 (stereo not drawn)	10%	-1%	44%	1%	x	x
CCN(CC)c1ccc(C2C(C(=O)Nc3ccccc3C)=C(C)Nc3ncnn32)cc1 (stereo not drawn)	-34%	9%	28%[57 µM]	-17%	x	x
CC(CNC(=O)C1CCN(S(=O)(=O)c2ccc3c(ccn3C)c2)CC1)c1ccccc1 (stereo not drawn)	-6%	-2%	11%[57 µM]	-14%	x	x
Cc1cnc2c3c(cc(Cl)c2c1)-c1ccccc1S(=O)(=O)N3	x	0%	-17%	20µM*	x	x
Oc1ccc(C=NNC(=S)Nc2cccnc2)nc1	x	x	19%	10µM*	-97*	-6
O=C(CN1C(=O)CC(c2ccccc2)Sc2ccccc21)Nc1cccc(Cl)c1 (stereo not drawn)	-3%	-3%	14%	-12%	x	x
CN(CC(=O)Nc1ccccc1Br)C(=O)c1ccc(COc2ccccc2)cc1	-19%	3%	20%	-9%	u	15
SMILES	BAZ2B block	TDP1 inh	HP1b binding inh	JMJD2A Tudor inh	Six1-Eya2 inh	CtBP-E1A blk
CC(=O)Nc1cccc(S(=O)(=O)Nc2ccc(C)c(C)c2)c1	x	1%	x	-16%	x	x
Cc1ccc(C(=O)NC(=S)NNC(=O)COc2ccc([N+](=O)[O-])cc2)cc1	3%	0%	-19%	25µM*	-5	13
Cn1nc(-c2ccncc2)nc2c(=O)n(C)c(=O)nc1-2	x	4%	29%[57 µM]	2%[57.1 µM]	x	x
O=C(C1CCCN(Cc2ccccc2F)C1)N1CCCCC1 (stereo not drawn)	20µM*	x	45µM*	4µM*	8	-1
COc1ccc(S(=O)(=O)NCCc2sc(-c3cccc(F)c3)nc2C)cc1	2%	3%	37%	-11%	x	x
O=C(C(=NNc1ccccc1)c1ccccc1)c1ccccc1	x	x	u	u	u	-29
O=C(CI)Nc1cccc2cccnc12	x	x	-20%	20µM*	x	x
CCOC(=O)C1=CC2(CC)CCCN3CCc4c(n1c1ccccc41)C32 (stereo not drawn)	x	9%	x	x	x	x
Cc1ccc(NC(=O)CCNCc2ccco2)cc1S(=O)(=O)N(C)C	50µM*	-4%	u	1.8µM*	4	-3
CC1CN(C(=O)N2CCC(C(=O)NCCCc3ccccc3)CC2)c2ccccc2O1 (stereo not drawn)	-3%	-3%	48%	-5%	x	x
CCc1nn2c(=O)cc(COC(=O)c3cccc(NC(=O)c4cccs4)c3)nc2s1	-2%	-1%	7%	-16%	x	x
Cc1nc(SCc2nc3c(O)cccc3[nH]2)c2oc3ccccc3c2n1	x	0%	24%	28µM*	x	x
O=C1CC(C(=O)O)S/C(=N\NC(=O)c2ccccc2)N1 (stereo not drawn)	50µM*	0%	11%	1.4µM*	0	3
Cn1c(=O)c2ncn(CC(=O)N/N=C/C=C/c3ccccc3)c2n(C)c1=O	-9%	3%	5%	-14%	5	-8
Cc1nn(C(=O)c2c(F)cccc2F)c(C)c1S(=O)(=O)N1CCCCCC1	42%	-3%	44%[57 µM]	33%	x	x
Cc1ccc(/C=C2\SC(=S)N(c3cccnc3)C2=O)o1	u	x	9%	-18%	-6	-12
NS(=O)(=O)c1ccc(Nc2nc(-c3ccc(O)cc3O)cs2)cc1	u	9%	-16%	-23%	-67*	-80*
CN(C(=O)CCc1ccccc1F)C1CCCN(Cc2ccccc2F)C1 (stereo not drawn)	2%	x	-4%	10µM*	1	1
NS(=O)(=O)c1ccc(CCNC(=O)CNCCc2ccccc2)cc1	50µM*	x	u	25µM*	8	8
Cc1cc(C)c2sc(NNC(=O)c3ccc(S(=O)(=O)N4CCc5ccccc5C4)cc3)nc2c1	5.6µM*	11%	5%	3.5µM*	-4	-23
O=C(NCCc1ccc(Cl)cc1)c1cc(-c2ccccn2)nc2ccccc12	-21%	2%	-1%	22µM*	0	1
